Common to all, as to settings: concentration: 1 μM,replicates: in singlicate; n = 1
In assay [1] the test system is BMX.
The subject of assay [2] is BRAF.
The subject of assay [3] is T1, BRK.
T1 construct: gene PTK6

In assay [4] the test system is BRSK1.
The test system of assay [5] is BRSK2.
Assay [6] deals with BTK.
Assay [7] deals with BUB1.
In assay [8] the test system is CAMK1B.
The subject of assay [9] is CAMK1D.
Assay [10] deals with CAMK1G.
Assay [11] relates to CAMK1.
Assay [12] concerns CAMK2A.
Assay [13] has as its system CAMK2B.
For assay [14], the system named is CAMK2D.
Assay [15] has as its system CAMK2G.
The test system of assay [16] is CAMK4.
Assay [17] deals with CAMKK1.
The subject of assay [18] is CAMKK2.
The test system of assay [19] is CASK.
Assay [20] relates to T2, CDC2L1.
T2 construct: gene CDK11B

Results on eleven compounds are retold here after PMC5540273 (PLoS ONE, 2017).
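Further: KINOMEscan kinase panel screen.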

With `N#Cc1cccc(C(=O)NC2CCN(c3ccnc(Nc4ccc(F)cc4)n3)C2)c1` (stereo not shown) [GSK1379708], the “%Inh” value in [1] was found to be 6%; in assay [2], 0%; in [3], 16%; in assay [4] it was 0%; in assay [5] it was 0%; in assay [6] it was 0%. Also, the “%Inh” value was 31% in [7]; 0% in assay [8]; 5% in assay [9]; 0% in assay [10]; 9% in assay [11]; 0% in assay [12]. In addition, the “%Inh” value in assay [13], in [14], in [15], in assay [16], in assay [17] and in assay [18] was 0% each time. Also, the “%Inh” value in assay [19] is 15%; in [20], 0%.
On to `Cc1ccc2c(-c3ccnc(Nc4ccc(C(F)(F)F)cc4)n3)cnn2n1` [GW819776], for which the “%Inh” value in assay [1] amounted to 0%; in assay [2], 0%; in assay [3], 4%; in assay [4] it was 0%; in [5], 14%; in [6] it was 0%. The “%Inh” value in assay [7] is 6%; in assay [8] it was 0%; in [9], 0%; in assay [10], 0%; in [11], 0%; in assay [12], 0%. Also, the “%Inh” value in [13] worked out at 0%; in assay [14] it was 0%; in [15] it was 0%; in assay [16], 0%; in [17], 19%; in assay [18] it was 0%. Moreover, the “%Inh” value in assay [19] amounted to 21%; in assay [20], 0%.
In the case of `COc1cccc(CNC(=O)NC2CCN(c3ccnc(Nc4cc(OC)c(OC)c(OC)c4)n3)C2)c1` (stereo not shown) [GSK1379765], the “%Inh” value was 23% in assay [1]; 0% in [2]; 34% in assay [3]; 0% in assay [4]; 0% in [5]; 42% in assay [6]. Also, the “%Inh” value was determined as 81% in assay [7]; 35% in [8]; 17% in [9]; 0% in assay [10]; 35% in [11]; 0% in assay [12]. The “%Inh” value in assay [13] is recorded as 0%; in [14], 0%; in assay [15], 19%; in assay [16], 0%; in [17], 16%; in [18] it was 14%. Moreover, the “%Inh” value in [19] and in [20] was 0% in each case.
With `CCn1c(-c2nonc2N)nc2cncc(CNC3CCNCC3)c21.Cl` [SB-747651], the “%Inh” value is given as 0% in assay [1]; 10% in [2]; 0% in assay [3]; 4% in assay [4]; 0% in [5]; 14% in assay [6]. Besides, the “%Inh” value in assay [7] is given as 48%; in assay [8] it was 30%; in assay [9] it was 22%; in [10], 0%; in [11] it was 19%; in assay [12], 0%. The “%Inh” value was 0% in assay [13]; 5% in assay [14]; 17% in [15]; 71% in [16]; 1% in assay [17]; 16% in assay [18]. Besides, the “%Inh” value was 16% in assay [19] and 0% in assay [20].
`CS(=O)(=O)Nc1ccc(-c2ccnc3[nH]ccc23)cc1` [GSK993273]: the “%Inh” value in assay [1] was 0%; in [2] it was 0%; in assay [3], 0%; in [4], 8%; in assay [5], 0%; in assay [6], 0%. Moreover, the “%Inh” value came to 35% in assay [7]; 27% in [8]; 38% in assay [9]; 30% in assay [10]; 36% in [11]; 6% in assay [12]. Moreover, the “%Inh” value was 7% in [13]; 16% in [14]; 24% in assay [15]; 0% in assay [16]; 8% in assay [17]; 0% in assay [18]. In addition, the “%Inh” value stood at 21% in [19] and 0% in assay [20].
As to `Cn1ccc2ncnc(Oc3ccc(NC(=O)Nc4cc(C(C)(C)C)on4)c(Cl)c3)c21`, the “%Inh” value came out at 33% in assay [1]; 76% in assay [2]; 10% in assay [3]; 8% in assay [4]; 0% in assay [5]; 0% in [6]. Moreover, the “%Inh” value in [7] worked out at 5%; in [8], 0%; in assay [9] it was 14%; in [10], 12%; in [11], 17%; in [12], 100%. In addition, the “%Inh” value in [13] is 100%; in [14], 4%; in assay [15], 14%; in assay [16] it was 0%; in assay [17], 6%; in assay [18], 22%. The “%Inh” value in assay [19] and in assay [20] was 0% each time.
As to `CN(c1cccc(CNc2nc(Nc3ccc4c(c3)CC(=O)N4)ncc2C(F)(F)F)c1)S(C)(=O)=O`, the “%Inh” value in assay [1] was found to be 18%; in assay [2], 0%; in assay [3], 0%; in assay [4], 0%; in assay [5], 0%; in assay [6], 0%. The “%Inh” value in assay [7] turned out to be 2%; in assay [8] it was 9%; in [9], 14%; in [10], 15%; in assay [11] it was 0%; in assay [12], 0%. Also, the “%Inh” value in assay [13] is 0%; in assay [14], 7%; in assay [15] it was 0%; in assay [16], 0%; in assay [17], 15%; in [18] it was 16%. The “%Inh” value in assay [19] was 7%; in assay [20] it was 0%.
Consider `NC(=O)Nc1sc(-c2ccc(F)cc2)cc1C(N)=O` [GW789449], for which the “%Inh” value in [1] was determined as 0%; in assay [2], 8%; in assay [3], 0%; in assay [4], 2%; in assay [5], 0%; in assay [6], 62%. Moreover, the “%Inh” value in assay [7] was found to be 20%; in assay [8] it was 34%; in assay [9] it was 43%; in assay [10], 0%; in assay [11], 12%; in [12], 0%. The “%Inh” value stood at 0% in assay [13]; 2% in assay [14]; 0% in [15]; 0% in [16]; 12% in assay [17]; 7% in assay [18]. The “%Inh” value in [19] was 15%; in assay [20], 0%.
Turning to `C[C@@H](Oc1cc(-n2cnc3cc(-c4ccncc4)ccc32)sc1C(N)=O)c1ccccc1Cl` [GSK479719], the “%Inh” value amounted to 18% in assay [1]; 1% in [2]; 15% in [3]; 58% in assay [4]; 79% in [5]; 0% in [6]. Also, the “%Inh” value stood at 23% in [7]; 18% in assay [8]; 6% in [9]; 0% in assay [10]; 4% in [11]; 0% in assay [12]. Further, the “%Inh” value in assay [13] was 0%; in assay [14] it was 0%; in assay [15] it was 0%; in [16] it was 0%; in assay [17] it was 18%; in [18], 54%. Besides, the “%Inh” value in [19] was determined as 29%; in assay [20] it was 0%.
Regarding `Cn1ccc2ncnc(Oc3ccc(NC(=O)Nc4cnn(C(C)(C)C)c4)c(Cl)c3)c21`, the “%Inh” value is given as 0% in assay [1]; 77% in assay [2]; 0% in [3]; 0% in [4]; 12% in assay [5]; 0% in [6]. For the same compound, the “%Inh” value in assay [7] stood at 0%; in assay [8], 9%; in [9] it was 0%; in assay [10] it was 0%; in [11] it was 9%; in assay [12], 0%. The “%Inh” value in assay [13] was found to be 17%; in assay [14] it was 0%; in assay [15], 2%; in assay [16], 7%; in assay [17] it was 0%; in [18] it was 0%. Moreover, the “%Inh” value in [19] turned out to be 10%; in assay [20], 0%.
Take `Cl.Cl.NC[C@H](CC1CCCCC1)NC(=O)c1ccc(-c2ccnc3[nH]ccc23)s1` [GSK1581428]: the “%Inh” value in assay [1] is given as 2%; in assay [2], 0%; in assay [3] it was 5%; in assay [4], 11%; in [5], 17%; in assay [6], 0%. Besides, the “%Inh” value in [7] is recorded as 44%; in assay [8] it was 0%; in assay [9], 36%; in [10], 9%; in [11], 37%; in assay [12], 0%. For the same compound, the “%Inh” value worked out at 0% in assay [13]; 7% in assay [14]; 5% in assay [15]; 0% in [16]; 40% in assay [17]; 27% in [18]. Further, the figures for the “%Inh” value in assay [19] and in [20] were 4% and 0%, respectively.
